Measured values as given in ChEMBL document CHEMBL1201862, “PubChem BioAssay data set” (2004).
In all, about 400,000 compounds went through this assay and about 2,100 (0.53%) were called active. Inconclusive results (about 14%) are left out. No rule for the calls is given here. Many of the other results were omitted from the sample, so actives are more common in it than they were.

Target: Ataxin-2 (Homo sapiens) (UniProt Q99700)
Experiment: qHTS for Inhibitors of ATXN expression.
Assay type: functional

Sequence of Ataxin-2 (Homo sapiens) (Q99700 whole entry): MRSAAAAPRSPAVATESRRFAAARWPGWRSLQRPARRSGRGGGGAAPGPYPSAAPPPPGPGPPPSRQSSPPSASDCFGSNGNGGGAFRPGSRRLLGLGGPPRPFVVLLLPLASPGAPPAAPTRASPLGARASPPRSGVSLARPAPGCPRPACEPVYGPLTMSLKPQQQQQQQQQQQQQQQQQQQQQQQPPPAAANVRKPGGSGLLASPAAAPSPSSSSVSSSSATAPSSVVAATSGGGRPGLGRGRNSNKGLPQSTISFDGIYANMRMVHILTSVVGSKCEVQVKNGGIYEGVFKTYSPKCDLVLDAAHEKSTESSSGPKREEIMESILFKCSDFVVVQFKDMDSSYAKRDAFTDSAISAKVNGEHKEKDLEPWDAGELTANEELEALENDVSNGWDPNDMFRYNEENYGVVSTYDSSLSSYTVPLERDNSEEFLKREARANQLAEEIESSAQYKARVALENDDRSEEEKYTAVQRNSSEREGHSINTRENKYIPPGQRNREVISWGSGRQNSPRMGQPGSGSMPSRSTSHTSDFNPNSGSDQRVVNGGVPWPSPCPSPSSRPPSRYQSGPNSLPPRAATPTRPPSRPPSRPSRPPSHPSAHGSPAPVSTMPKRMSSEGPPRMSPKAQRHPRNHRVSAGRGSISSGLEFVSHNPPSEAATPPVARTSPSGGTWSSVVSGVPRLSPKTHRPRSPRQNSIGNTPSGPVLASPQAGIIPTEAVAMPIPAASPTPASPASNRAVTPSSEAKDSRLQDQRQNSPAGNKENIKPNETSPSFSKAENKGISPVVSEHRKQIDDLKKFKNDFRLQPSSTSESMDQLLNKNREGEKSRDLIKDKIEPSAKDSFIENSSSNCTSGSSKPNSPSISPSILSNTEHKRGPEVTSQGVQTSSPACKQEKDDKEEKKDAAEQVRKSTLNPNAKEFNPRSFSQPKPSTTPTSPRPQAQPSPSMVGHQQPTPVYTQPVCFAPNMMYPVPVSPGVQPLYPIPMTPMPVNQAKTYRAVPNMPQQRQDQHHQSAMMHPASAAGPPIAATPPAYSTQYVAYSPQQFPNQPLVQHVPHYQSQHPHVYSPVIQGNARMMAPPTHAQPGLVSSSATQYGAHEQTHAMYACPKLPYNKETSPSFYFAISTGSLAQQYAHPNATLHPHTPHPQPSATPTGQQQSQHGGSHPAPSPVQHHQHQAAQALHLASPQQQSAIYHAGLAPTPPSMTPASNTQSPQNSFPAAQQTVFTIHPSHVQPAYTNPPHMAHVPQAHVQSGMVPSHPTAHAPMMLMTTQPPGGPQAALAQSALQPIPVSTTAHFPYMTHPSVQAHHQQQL

Structure (SMILES)	Potency
CCCn1c(SCC(=O)NCCCN2CCCC2=O)nc2ccccc2c1=O	inactive
CN1C(=O)c2cccc(NCCCN3C(=O)c4ccccc4C3=O)c2C1=O	inactive
COc1ccc2nc(-c3ccccc3)cc(C(=O)OCC(=O)N3CC(C)OC(C)C3)c2c1 (centres undefined)	inactive
CC(=O)Nc1ccc(S(=O)(=O)Nc2cccc3cccnc23)cc1	inactive
Cc1cc(C)cc(NC(S)=NCCN(C2CCCCC2)C2CCCC2)c1	39.8 µM (active)
CCc1ccc(S(=O)(=O)ON2C(=O)c3ccccc3C2=O)cc1	23.8 µM (active)
CCN(CC)C(=O)COc1ccc(/C=C(\C#N)S(=O)(=O)c2ccccc2)cc1OC	inactive
O=C1OCCN1C(=O)[C@H]1[C@H](c2ccccc2)C(c2ccccc2)=NN1c1ccccc1	inactive
CCN(c1ccccc1)S(=O)(=O)c1ccc(NC(=O)c2nc(S(C)(=O)=O)ncc2Cl)cc1	17.8 µM (active)
CCN(CC)S(=O)(=O)c1cc([N+](=O)[O-])ccc1NNC(=O)Nc1ccc(Cl)c(Cl)c1	39.8 µM (active)
Cc1ccc(S(=O)(=O)c2c(N)n(-c3ccccc3)c3nc4ccccc4nc23)cc1	inactive
OC1(c2ccc(Cl)c(Cl)c2)C[n+]2ccccc2N1Cc1ccccc1 (centres undefined)	28.2 µM (active)
O=C(c1ccc(F)cc1)C(CN1CCOCC1)c1ccccc1 (centres undefined)	25.1 µM (active)
CCN(CC)c1c([N+](=O)[O-])c(=O)n(CC)c2ccccc12	inactive
O=C(O)c1cc(N/N=C/c2cccc3ccccc23)ccc1Cl	inactive
Cc1cc(-c2nc3cccnc3s2)ccc1NS(=O)(=O)c1cccs1	inactive
COc1cccc2c3c(c(C)nc12)CCN3c1ccccc1	inactive
COc1ccc(C(CNC(=O)c2ccc(-c3ccccc3Cl)o2)N2CCCC2)cc1 (centres undefined)	17.8 µM (active)
CCOC(=O)NC(=O)/C(=C/Nc1ccc(Cl)c(Cl)c1Cl)C(C)=O	inactive
CCN(CC)c1ccc2cc(C(=O)c3cccs3)c(=O)oc2c1	inactive
COc1cc(/C=C(/C#N)c2nc3ccccc3[nH]2)ccc1OCC(=O)Nc1ccccc1C(C)C	inactive
Cc1cccn2c(=O)c(C=O)c(N3CCCCC3)nc12	inactive
O=C(C[C@H]1C[C@H](C(=O)N2CCCCC2)[C@@]2(CCc3ccccc3)c3[nH]c4ccc(Cl)cc4c3CCN2C1=O)NCCCn1ccnc1	28.2 µM (active)
CC(C)c1ccccc1OCCCN1CCCC1	inactive
O=C(Nc1c(C(=O)c2ccc(F)cc2)oc2ccccc12)c1cc(-c2ccccc2)on1	inactive

Structure (SMILES)	Potency
CC(=O)NCCc1nc2cc(NC(=O)c3cccs3)ccc2n1C	inactive
O=C(Cc1nc2ccccc2[nH]1)c1ccc(Cl)cc1	inactive
CN(C)S(=O)(=O)c1ccc2[nH]cc(/C=C/c3nc4ccccc4c(=O)n3-c3ccccc3)c2c1	inactive
COc1cc(C(=O)O/N=C2/C=CC(=O)C(C)=C2C)cc(OC)c1OC	39.8 µM (active)
O=C(CN1C(=O)CCC1=O)Nc1nc(-c2ccc3ccccc3c2)cs1	inactive
CNc1snc(C)c1C(=O)OCC(=O)N(C)c1ccccc1	inactive
COc1ccc(/C=N/Nc2ncnc3sc4c(c23)CCCC4)cc1OC	inactive
Cc1cc2c(C)cc(=O)oc2c2c1NCCC2	inactive
CCOc1ccc(-n2c(C)cc(/C=N/NC(=O)C(N)=O)c2C)cc1	inactive
CN(C)c1ccc(/C=N/N2CCN(c3ccccn3)CC2)cc1	inactive
Cc1ccc(NC(=O)CSc2nc3ccccc3c(=O)n2CCCN2CCCCC2)cc1C	31.6 µM (active)
O=c1oc(-c2ccccc2)cc(Cl)c1Cl	29.9 µM (active)
Cn1c(SCc2ccccc2F)nc2ccccc2c1=O	inactive
CCCOc1ccc(C(=O)c2ccccc2C(=O)OC2CCOC2=O)cc1OCCC (centres undefined)	39.8 µM (active)
COc1ccc(C2C=C(c3ccc(Cl)cc3)Nc3nc(NC(=O)CCC(=O)O)nn32)cc1 (centres undefined)	inactive
C/C(=N\Nc1nc2ccccc2[nH]1)c1cc2ccccc2o1	inactive
CN(C)S(=O)(=O)c1ccc2oc(SCC(=O)c3c(N)n(C4CC4)c(=O)[nH]c3=O)nc2c1	inactive
FC(F)(F)c1cc(CCN2CCNC[C@@H]2CC2CCCCC2)cc(C(F)(F)F)c1	20 µM (active)
O=C(CSc1cc(Cl)ccc1Cl)NC1CCCc2ccccc21 (centres undefined)	inactive
O=c1c2ccccc2nc(/C=C/c2c[nH]c3ccccc23)n1CCO	inactive
COc1ccc(NC(=O)Cn2nc(C(=O)O)c3ccccc3c2=O)cc1Cl	inactive
Nc1ccc(C(=O)N/N=C\c2ccc(OC(=O)c3ccccc3Cl)cc2)cc1	inactive
Cc1nn(CSc2c(F)c(F)c(F)c(F)c2F)c(C)c1[N+](=O)[O-]	inactive
Cc1ccc2nc3c(cc(C(=O)NC4CCCC4)c(=N)n3C3CCCCC3)c(=O)n2c1	inactive
